Source: PubChem (The Scripps Research Institute Molecular Screening Center)
Rows were chosen to be rich in hits. Some 4.8% of all compounds tested hit in one or more screens of this group.
hgDAF-12 ag = hgDAF-12 agonism, primary luciferase screen | HEK293 GAL4-hgDAF12 UAS-luciferase reporter, agonist luminescence; normalized to butyrate control | activation, % at 6.8 µM | actives 1.8% (n = 370,000) | AID 687014;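 active = activation above a cutoff set at the mean of all screened compounds plus 3 SD, cut at about 10% in these data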;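 also: 0% = DMSO wells and 100% = sodium butyrate wells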
hcDAF-12 act = activators of H. contortus DAF-12 nuclear receptor; HEK293 hcDAF-12 lit1-tk-luc reporter, luminescence; 0% DMSO, 100% Δ7-dafachronic acid; activation, % at 6.8 µM; actives 1.4% (n = 370,000); AID 652067;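 active = activation above the mean of all tested compounds plus 3 SD, cut at about 5.5% in these data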;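 also: 100% = response to 3 µM Δ7-dafachronic acid high control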
DAX1 inh-1 = inhibitors of human orphan nuclear receptor DAX1 (NR0B1). P51843. HEK293 Gal4-DAX1 luciferase reporter, luminescence. inhibition, % at 6.75 µM. actives 0.99% (n = 340,000);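 active = inhibition above the mean over all tested compounds plus 3 SD, cut at about 4.2% in these data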;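 also: 0% = DAX1-transfected cells with DMSO and 100% = empty-vector control cells with DMSO; inhibition shows as a rise in luminescence from relieved DAX1 repression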
Target sequence (P51843 207-470 limits assumed): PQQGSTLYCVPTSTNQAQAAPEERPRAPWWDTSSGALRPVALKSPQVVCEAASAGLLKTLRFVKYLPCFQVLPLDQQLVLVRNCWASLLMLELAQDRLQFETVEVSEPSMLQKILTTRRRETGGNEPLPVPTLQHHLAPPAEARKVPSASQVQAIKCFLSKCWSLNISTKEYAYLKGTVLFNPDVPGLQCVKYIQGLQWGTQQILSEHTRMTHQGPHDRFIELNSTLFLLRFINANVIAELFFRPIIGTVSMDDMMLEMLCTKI
ssDAF12 agonist = S. stercoralis DAF-12 activation, primary screen; HEK293 ssDAF-12/GRIP1 lit1-tk-luc reporter, luminescence; % of 3 µM dafachronic acid response; activation, % at 6.8 µM; actives 1% (n = 370,000); AID 652126;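 active = activation above the mean over all tested compounds plus 3 SD, cut at about 0.9% in these data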;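 also: 0% = DMSO-only wells and 100% = 3 µM delta7-dafachronic acid wells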
DAX1 inh-2 = DAX1 (NR0B1) inhibition, primary screen | actives 1.1% (n = 370,000) | HEK293T StAR-luciferase reporter, SF-1/DAX-1 repression relief | inhibition, % at 6.8 µM;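 active = inhibition above the mean over all tested compounds plus 3 SD, cut at about 3.6% in these data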;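 also: 0% = DAX-1 cells with DMSO and 100% = cells lacking DAX-1 with DMSO; higher inhibition means more luminescence from relief of DAX-1 repression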
SMARCA2 act = activators of SMARCA2 function. activation, % at 9.1 µM. MG213 cells, MMTV-luciferase reporter, dexamethasone, overnight. AID 652017. actives 1% (n = 370,000); in the data active = activation above about 7.8%;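 also: 0% = vehicle wells and 100% = reference activator wells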
hgDAF12 ag = hgDAF-12 agonism, confirmation assay; HEK293 GAL4-hgDAF12 luciferase reporter, agonist mode; percent of butyrate response; actives 80% (n = 3,300); AID 743050; shares compounds with hgDAF-12 ag; activation, % at 6.8 µM;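 active = mean activation over triplicate wells above the hit cutoff derived from the earlier primary screen, cut at about 11% in these data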;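 also: 0% = DMSO low control and 100% = 2 mM sodium butyrate high control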
LXR ag 2 = activates human LXR-beta, counter-screen for DAF-12 agonists. shares compounds with hgDAF-12 ag. HEK293 Gal4-LXR luciferase reporter, 24 h. activation, % at 6.8 µM. 3,300 tested, under 10 active;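 active = mean activation of the triplicate above a set limit carried over from the primary screen, none filed active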
Target sequence (P55055 whole entry, looked up, the tested form may be a part): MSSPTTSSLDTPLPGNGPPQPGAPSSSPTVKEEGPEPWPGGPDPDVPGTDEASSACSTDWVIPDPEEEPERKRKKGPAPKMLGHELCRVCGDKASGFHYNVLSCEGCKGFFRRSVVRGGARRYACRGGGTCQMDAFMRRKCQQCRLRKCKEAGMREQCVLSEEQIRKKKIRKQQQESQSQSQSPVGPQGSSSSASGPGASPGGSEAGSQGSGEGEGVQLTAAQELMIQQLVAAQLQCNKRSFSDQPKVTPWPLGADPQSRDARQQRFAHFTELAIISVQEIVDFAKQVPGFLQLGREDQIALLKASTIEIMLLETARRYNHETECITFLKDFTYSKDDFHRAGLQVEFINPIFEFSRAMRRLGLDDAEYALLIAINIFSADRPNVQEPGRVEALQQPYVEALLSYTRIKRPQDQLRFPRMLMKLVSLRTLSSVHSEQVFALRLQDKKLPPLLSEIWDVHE
Active calls of the source: *; . = not tested or not shown.

SMILES	hgDAF-12 ag	hcDAF-12 act	DAX1 inh-1	ssDAF12 agonist	DAX1 inh-2	SMARCA2 act	hgDAF12 ag	LXR ag 2
COc1ccccc1Cc1c(-c2ccc(C)cc2)nc2c3ccccc3ccn12	0.2	1.0	.	0.5	-0.4	-4.2	.	.
COc1cc(C(=O)N2CCCCC2c2cc(C(=O)Nc3ccccc3Cl)no2)cc(OC)c1C (stereo not given)	-0.2	-1.3	.	-0.8	-2.3	-1.3	.	.
CCn1c(/C=C/c2ccccc2[N+](=O)[O-])nc2ccccc2c1=O	-0.6	-1.1	-0.1	-1.1	-0.5	-4.3	.	.
COc1ccccc1/C=C/C=N/Nc1cccc(C(=O)O)c1	15.2*	4.2	-1.4	1.6*	2.6	4.3	22.2*	1.1
Cn1c(-c2ccc(Br)o2)nc2ccccc21	15.2*	5.8*	2.5	1.0*	3.7*	7.5	14.8*	0.8
O=C(N=C1SC2CS(=O)(=O)CC2N1c1ccccc1C(F)(F)F)C1CCCO1 (stereo not given)	0.9	0.5	0.1	-1.1	0.4	-1.3	.	.
O=C(c1ccc(Cl)cc1Cl)C1(n2cncn2)Oc2ccccc2C1O (stereo not given)	-0.9	1.3	-1.0	-0.2	-0.2	-2.6	.	.
CC(=O)c1cccc(OCc2cc(C(=O)N(C)CCc3ccccn3)no2)c1	0.2	-0.7	0.3	-0.9	0.2	0.8	.	.
CC1CCc2sc(C(=O)NCc3ccc(F)cc3)cc2C1 (stereo not given)	1.4	0.5	0.4	-1.3	0.0	0.8	.	.
COC(=O)c1oc2c(c1C)C(=O)CCC2	3.3	0.5	.	-0.8	-0.5	0.2	.	.
CCc1ccccc1NC(=S)NC1CC2CCC(C1)N2Cc1ccc(F)cc1 (stereo not given)	0.8	-1.3	-0.2	-0.8	0.6	0.3	.	.
NC(=O)c1ccccc1NC(=O)/C=C/c1cccc(Cl)c1	7.6	2.4	0.6	-1.1	0.8	5.0	.	.
CN1CCN(c2ccc(NC(=O)c3ccc(-c4ccccc4F)o3)cc2)CC1	24.0*	5.4	2.0	1.4*	4.4*	3.8	17.3*	0.8
O=C(CN1C(=O)/C(=C/c2ccccc2Cl)SC1=S)NC1C=CS(=O)(=O)C1 (stereo not given)	2.4	-1.9	0.8	-1.0	0.2	-1.5	.	.
O=C(Nc1ccc2nc(-c3ccccn3)c(-c3ccccn3)nc2c1)N1CCOCC1	14.8*	-1.0	-0.5	-1.1	-0.1	-1.4	-0.1	0.1
Cc1ccc(-c2cc(C(=O)NCC3CCCO3)no2)cc1 (stereo not given)	14.3*	1.3	1.4	-0.7	3.2	1.2	13.1*	0.5
COc1cccc(C(=O)Nc2ccc(NC(=O)C3CC=CCC3C(=O)O)cc2)c1 (stereo not given)	2.2	0.7	0.1	-0.4	0.9	0.8	.	.
CS/C(N)=N/N=C/c1cc(C)ccc1O	17.7*	5.0	4.3*	-0.5	2.3	3.2	13.8*	1.0
O=C(NCc1ccco1)c1cc(-c2ccccc2)on1	23.3*	2.1	3.2	-0.3	2.6	0.0	22.4*	0.4
C#CCSc1nc(-c2cccs2)ccc1C#N	-1.5	-1.3	-0.3	-1.4	-0.5	-0.8	.	.
CCCc1nn2c(=O)c(C(c3ccc(C)cc3)c3c(O)nc4sc(CCC)nn4c3=O)c(O)nc2s1	-1.2	1.0	-0.2	-0.9	-0.7	-0.3	.	.
O=C(N/N=C/c1ccc(Cl)cc1)c1ccc2c(c1)OCO2	14.1*	-0.1	-0.4	-0.9	0.2	1.8	16.9*	0.5
O=C(Nc1ccccc1)c1ccccc1O	3.4	3.1	0.8	-0.3	0.8	7.5	.	.
CSc1nc2ccc(NC(=O)c3ccc(F)c(F)c3)cc2s1	7.7	0.9	1.0	-0.6	1.5	4.2	.	.
CC(C)(C)C(=O)N/C(N)=N/c1nc2ccccc2o1	13.3*	5.1	4.8*	1.5*	2.3	0.9	14.9*	0.9
SMILES	hgDAF-12 ag	hcDAF-12 act	DAX1 inh-1	ssDAF12 agonist	DAX1 inh-2	SMARCA2 act	hgDAF12 ag	LXR ag 2
CCc1ccc(OCc2ccc(C(=O)OC)o2)cc1	16.8*	3.5	3.6	-0.7	1.4	1.8	13.6*	0.6
Cc1ccc(OCC(=O)O/N=C(\N)c2ccccn2)cc1C	6.8	2.7	.	-0.9	1.9	3.8	.	.
Cc1cccc(NC(=O)c2cc3ccccc3o2)c1	19.6*	6.4*	2.9	1.1*	3.6	-0.1	18.8*	0.8
O=C1Nc2ccccc2N=C(c2ccc3c(c2)OCO3)C1N(C(=O)c1ccnc2ccccc12)c1ccccc1 (stereo not given)	4.7	1.9	.	-0.3	-0.6	-1.6	.	.
Cc1ccc(-c2nc(-c3ccncc3)no2)cc1C	17.6*	2.3	4.0	0.5	1.8	6.3	18.6*	0.9
C(=N\NC1=Nc2cccc3cccc1c23)/c1cccnc1	16.5*	5.1	1.9	-0.2	0.1	2.5	11.3*	0.4
Nc1nc2ccc(-c3nc4ccccc4o3)cc2s1	13.8*	3.2	2.2	0.6	2.6	1.4	13.0*	0.7
C/C(N)=C(/C#N)C(=O)CSc1nnc(-c2ccc3c(c2)OCO3)o1	18.5*	6.0*	1.8	1.0*	5.9*	5.5	12.2*	0.8
CC(C)N(Cc1nccn1C)C(=O)CCc1nnc(CCCc2ccccc2)o1	14.4*	3.6	0.8	0.3	1.1	2.4	10.2	0.3
Cc1ccc(CNC(=O)C2CCC(=O)N(Cc3cccc(F)c3)C2)s1 (stereo not given)	3.1	1.8	0.6	-1.2	0.0	-0.1	.	.
O=C(Nc1ccc(Br)cc1)c1ccc2ncsc2c1	18.8*	4.6	-1.7	1.0*	1.8	2.2	15.5*	0.7
O=C(COC(=O)c1cc2ccccc2oc1=O)Nc1ccc(F)cc1F	16.5*	5.0	0.3	0.2	2.2	7.3	15.8*	0.5
O=Cc1ccc(-c2nc3ccccc3s2)o1	13.6*	6.0*	-1.0	-0.2	1.7	6.0	10.8*	0.5
C/C(=N\NC(=O)c1nn(C)cc1Br)c1cccc(NC(=O)c2ccncc2)c1	17.9*	4.7	3.1	0.2	1.7	6.5	3.1	0.1
Cc1ccc(CNC(=O)NCc2ccccc2)cc1	0.6	-0.3	1.1	-1.1	0.1	1.0	.	.
Cc1cc(NC(=O)c2cc(-c3ccc(Br)cc3)on2)no1	-2.3	2.6	1.0	-0.8	0.1	0.6	.	.
O=C(Nc1cccnc1)c1cc2cc(Br)ccc2o1	13.9*	5.1	6.6*	0.0	2.3	6.1	14.2*	1.0
c1ccc(-c2cn3nc(-c4ccccc4)cnc3n2)cc1	16.8*	1.6	3.8	-0.6	3.1	6.9	8.0	0.2
CCN(CC)CCCN1C(=O)C(=O)/C(=C(/O)c2ccc(OC)cc2)C1c1ccco1 (stereo not given)	14.1*	1.0	0.2	-1.2	-0.5	-0.8	3.8	0.1
COc1ccc(S(=O)(=O)c2ccc(OC)cc2)cc1	-1.3	0.3	0.0	-1.3	-1.1	-2.1	.	.
